# Test results: PubChem BioAssay (EPA / NIEHS)
# Inconclusive results are not listed. Calls of active or inactive are those of the source. The calls were made as follows: active = hit-call score of the fitted dose curve at least 0.9, where 1 is the maximum; inconclusive = response in the unintended direction; inactive = score below 0.9.
# How the values were obtained:
# [1] = target: human Sirtuin 2 (SIRT2), SIRT2 (gene 22933) (UniProt Q8IXJ6); assay: NVS_ENZ_hSIRT2: NovaScreen (NVS) Enzymatic Assay for human Sirtuin 2 (SIRT2) (AID 2283217)
# How it was run: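 Single-point duplicate screen at 25 uM, then concentration-response (max 50 uM) for chemicals passing threshold. Enzyme activity of recombinant human SIRT2 measured after 1 hr by fluorescence with mobility-shift separation of product; DMSO baseline.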
# [2] = target: human Sirtuin 3 (SIRT3), SIRT3 (gene 23410) (UniProt Q9NTG7); assay: NVS_ENZ_hSIRT3: NovaScreen (NVS) Enzymatic Assay for human Sirtuin 3 (SIRT3) (AID 2283222)
# How it was run: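 Cell-free enzyme assay with recombinant protein and fluorescent substrate, product separated by electrophoretic mobility shift; read 1 hour after dosing. Screened in duplicate at 25 uM, then singleton concentration-response up to 50 uM; loss of signal versus DMSO.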
# [3] = target: Tyrosine-protein phosphatase non-receptor type 11 (Homo sapiens) (UniProt Q06124); assay: NVS_ENZ_hPTPN11: NovaScreen (NVS) Enzymatic Assay for human Protein Tyrosine Phosphatase Non-receptor Type 11 (PTPN11) (AID 2283202)
# How it was run: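 Compounds first tested in duplicate at 25 uM; those reaching ~30% inhibition rerun in singleton concentration-response, top 50 uM. Phosphatase activity measured after 0.5 h by fluorescence with mobility-shift separation, relative to DMSO.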
# [4] = target: Serine/threonine-protein phosphatase PP1-alpha catalytic subunit (Homo sapiens) (UniProt P62136); assay: NVS_ENZ_hPPP1CA: NovaScreen (NVS) Enzymatic Assay for human Protein Phosphatase 1 Aatalytic subunit Alpha (PPP1CA) (AID 2283200)
# How it was run: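 Chemicals were first screened in duplicate at 25 uM, and those passing threshold (e.g. 30% inhibition) were run as concentration series to 50 uM. Cell-free recombinant protein, 1.33 h read, fluorescent substrate/product mobility-shift detection, normalised to DMSO.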
# [5] = target: human Protein Tyrosine Phosphatase Non-receptor Type 1 (PTPN1), PTPN1 (gene 5770) (UniProt P18031); assay: NVS_ENZ_hPTPN1: NovaScreen (NVS) Enzymatic Assay for human Protein Tyrosine Phosphatase Non-receptor Type 1 (PTPN1) (AID 2283201)
# How it was run: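 Chemicals were first tested in duplicate at 25 uM, and those passing threshold went on to singleton concentration series topping at 50 uM. Recombinant enzyme, specific substrate, product separated by mobility shift, fluorescence read at 1.33 h; activity loss relative to DMSO.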
# [6] = target: Tyrosine-protein phosphatase non-receptor type 14 (Homo sapiens) (UniProt Q15678); assay: NVS_ENZ_hPTPN14: NovaScreen (NVS) Enzymatic Assay for human Protein Tyrosine Phosphatase Non-receptor Type 14 (PTPN14) (AID 2283206)
# How it was run: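 Fluorescent substrate turnover by recombinant human PTPN14 was measured 0.5 h after compound addition, with substrate and product separated by mobility shift. Single-point screening at 25 uM, then concentration-response up to 50 uM for chemicals meeting threshold (e.g., 30% inhibition).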
# [7] = target: human Protein Tyrosine Phosphatase Receptor Type F (PTPRF), PTPRF (gene 5792) (UniProt P10586); assay: NVS_ENZ_hPTPRF: NovaScreen (NVS) Enzymatic Assay for human Protein Tyrosine Phosphatase Receptor Type F (PTPRF) (AID 2283213)
# How it was run: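 Cell-free fluorescence enzyme assay with recombinant protein and substrate; product separated by electrophoretic mobility shift. Read 1 h after dosing, single 25 uM duplicate screen, then concentration-response up to 50 uM; loss of signal vs DMSO.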
# [8] = target: human Sirtuin 1 (SIRT1), SIRT1 (gene 23411) (UniProt Q96EB6); assay: NVS_ENZ_hSIRT1: NovaScreen (NVS) Enzymatic Assay for human Sirtuin 1 (SIRT1) (AID 2283219)
# How it was run: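 Cell-free recombinant SIRT1 with a fluorescent substrate; substrate and product separated by electrophoretic mobility shift and read by fluorescence intensity, 1 h after dosing. Primary screen at 25 uM in duplicate; hits re-run in concentration-response up to 50 uM, relative to DMSO.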
# [9] = target: human SRC Proto-Oncogene, Non-receptor Tyrosine Kinase (SRC), SRC (gene 6714) (UniProt P12931); assay: NVS_ENZ_hSRC: NovaScreen (NVS) Enzymatic Assay for human SRC Proto-Oncogene, Non-receptor Tyrosine Kinase (SRC) (AID 2283223)
# How it was run: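 Compounds passing 30% inhibition at 25 uM (duplicate) were titrated to a top concentration of 50 uM. Enzyme activity read by fluorescence with mobility-shift substrate/product separation after 1 h; DMSO baseline.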
# [10] = target: human Tropomyosin Receptor Kinase A (TRKA), NTRK1 (gene 4914) (UniProt P04629); assay: NVS_ENZ_hTrkA: NovaScreen (NVS) Enzymatic Assay for human Tropomyosin Receptor Kinase A (TRKA) (AID 2283224)
# How it was run: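 Compounds were screened at 25 uM in duplicate, then concentration series to a 50 uM top for those meeting threshold (e.g. 30% inhibition). Enzyme was recombinant human TrkA, incubated 1 h. Product formation was quantified by fluorescence after mobility-shift separation.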
# [11] = target: human Rho Associated Coiled-coil Containing Protein Kinase 1 (ROCK1), ROCK1 (gene 6093) (UniProt Q13464); assay: NVS_ENZ_hROCK1: NovaScreen (NVS) Enzymatic Assay for human Rho Associated Coiled-coil Containing Protein Kinase 1 (ROCK1) (AID 2283214)
# How it was run: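 Compounds first run in duplicate at 25 uM against recombinant human ROCK1, then followed in concentration series. Kinase activity was read 1 h post-dosing by fluorescence with mobility-shift separation, as signal loss relative to DMSO.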
# [12] = target: human Vascular Endothelial Growth Factor Receptor 2 (VEGFR2), KDR (gene 3791) (UniProt P35968); assay: NVS_ENZ_hVEGFR2: NovaScreen (NVS) Enzymatic Assay for human Vascular Endothelial Growth Factor Receptor 2 (VEGFR2) (AID 2283230)
# How it was run: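 Cell-free recombinant VEGFR2 kinase, fluorescent substrate with electrophoretic mobility-shift separation; read 1 h after dosing. Screened at 25 uM in duplicate, hits to concentration-response up to 50 uM; loss-of-signal versus DMSO.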
# [13] = target: sheep Cyclooxygenase-2 (Cox2), PTGS2 (gene 443460) (UniProt P79208); assay: NVS_ENZ_oCOX2: NovaScreen (NVS) Enzymatic Assay for sheep Cyclooxygenase-2 (Cox2) (AID 2283231)
# How it was run: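 Ovine placental enzyme, cell-free; chemical added, 0.66 h, absorbance (colorimetric). Screen 25 uM in duplicate; ≥threshold hits titrated, top 50 uM. Inhibition = signal loss vs DMSO.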
# [14] = target: human Protein Tyrosine Phosphatase Non-receptor Type 6 (PTPN6), PTPN6 (gene 5777) (UniProt P29350); assay: NVS_ENZ_hPTPN6: NovaScreen (NVS) Enzymatic Assay for human Protein Tyrosine Phosphatase Non-receptor Type 6 (PTPN6) (AID 2283210)
# How it was run: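 Recombinant human PTPN6 from SF9 cells, enzyme activity followed by fluorescence after mobility-shift separation of substrate and product at 1.33 h. Chemicals first tested at a single 25 uM in duplicate, then confirmed across concentration series; loss of signal relative to DMSO.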
# [15] = target: rabbit Imidazoline 2 Central (I2C), CKB (gene 100009085) (UniProt P00567); assay: NVS_ENZ_rabI2C: NovaScreen (NVS) Enzymatic Assay for rabbit Imidazoline 2 Central (I2C) (AID 2283228)
# How it was run: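 Rabbit brain membranes, cell-free; readout by filter-based scintillation counting 1.5 hours after dosing, loss of signal vs DMSO. Initial duplicate test at 25 uM, then concentration-response with 50 uM top concentration.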
# [16] = target: Tyrosine-protein phosphatase non-receptor type 13 (Homo sapiens) (UniProt Q12923); assay: NVS_ENZ_hPTPN13: NovaScreen (NVS) Enzymatic Assay for human Protein Tyrosine Phosphatase Non-receptor Type 13 (PTPN13) (AID 2283205)
# How it was run: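 Screened first at a single 25 uM in duplicate; compounds passing the threshold (e.g. 30% inhibition) were rerun in concentration series, top 50 uM. Recombinant enzyme, fluorescent substrate, mobility-shift separation, 0.5 h read. Data fitted as inhibition relative to DMSO.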
# [17] = target: human Protein Tyrosine Phosphatase Receptor Type M (PTPRM), PTPRM (gene 5797) (UniProt P28827); assay: NVS_ENZ_hPTPRM: NovaScreen (NVS) Enzymatic Assay for human Protein Tyrosine Phosphatase Receptor Type M (PTPRM) (AID 2283215)
# How it was run: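 Read-out is fluorescence after electrophoretic separation of substrate and product, taken 1.33 h post-dosing with recombinant enzyme. Compounds screened at 25 uM in duplicate, then concentration series for actives; activity as signal loss relative to DMSO.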
# [18] = target: Tyrosine-protein phosphatase non-receptor type 12 (Homo sapiens) (UniProt Q05209); assay: NVS_ENZ_hPTPN12: NovaScreen (NVS) Enzymatic Assay for human Protein Tyrosine Phosphatase Non-receptor Type 12 (PTPN12) (AID 2283204)
# How it was run: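 Single-concentration duplicates (25 uM) preceded singleton concentration-response up to 50 uM for chemicals passing threshold. Cell-free recombinant PTPN12 activity was read 1.33 h after dosing via fluorescence after mobility-shift separation; loss of signal versus DMSO.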
# [19] = target: human Protein Tyrosine Phosphatase Receptor Type B (PTPRB), PTPRB (gene 5787) (UniProt P23467); assay: NVS_ENZ_hPTPRB: NovaScreen (NVS) Enzymatic Assay for human Protein Tyrosine Phosphatase Receptor Type B (PTPRB) (AID 2283211)
# How it was run: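 Recombinant human PTPRB with a fluorescent substrate, product separated by electrophoretic mobility shift; read 1 h after dosing. Primary screen in duplicate at 25 uM; actives then retested in concentration series; loss of signal versus DMSO.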
# [20] = target: human Vascular Endothelial Growth Factor Receptor 1 (VEGFR1), FLT1 (gene 2321) (UniProt P17948); assay: NVS_ENZ_hVEGFR1: NovaScreen (NVS) Enzymatic Assay for human Vascular Endothelial Growth Factor Receptor 1 (VEGFR1) (AID 2283226)
# How it was run: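 Kinase activity of recombinant human VEGFR1 was read by fluorescence after electrophoretic separation of product from substrate, 1 h post-dosing; initial duplicate single-point testing at 25 uM, followed by concentration-series follow-up, with DMSO as baseline.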
# human Protein Tyrosine Phosphatase Receptor Type B (PTPRB), PTPRB (gene 5787), sequence (P23467 whole entry, looked up): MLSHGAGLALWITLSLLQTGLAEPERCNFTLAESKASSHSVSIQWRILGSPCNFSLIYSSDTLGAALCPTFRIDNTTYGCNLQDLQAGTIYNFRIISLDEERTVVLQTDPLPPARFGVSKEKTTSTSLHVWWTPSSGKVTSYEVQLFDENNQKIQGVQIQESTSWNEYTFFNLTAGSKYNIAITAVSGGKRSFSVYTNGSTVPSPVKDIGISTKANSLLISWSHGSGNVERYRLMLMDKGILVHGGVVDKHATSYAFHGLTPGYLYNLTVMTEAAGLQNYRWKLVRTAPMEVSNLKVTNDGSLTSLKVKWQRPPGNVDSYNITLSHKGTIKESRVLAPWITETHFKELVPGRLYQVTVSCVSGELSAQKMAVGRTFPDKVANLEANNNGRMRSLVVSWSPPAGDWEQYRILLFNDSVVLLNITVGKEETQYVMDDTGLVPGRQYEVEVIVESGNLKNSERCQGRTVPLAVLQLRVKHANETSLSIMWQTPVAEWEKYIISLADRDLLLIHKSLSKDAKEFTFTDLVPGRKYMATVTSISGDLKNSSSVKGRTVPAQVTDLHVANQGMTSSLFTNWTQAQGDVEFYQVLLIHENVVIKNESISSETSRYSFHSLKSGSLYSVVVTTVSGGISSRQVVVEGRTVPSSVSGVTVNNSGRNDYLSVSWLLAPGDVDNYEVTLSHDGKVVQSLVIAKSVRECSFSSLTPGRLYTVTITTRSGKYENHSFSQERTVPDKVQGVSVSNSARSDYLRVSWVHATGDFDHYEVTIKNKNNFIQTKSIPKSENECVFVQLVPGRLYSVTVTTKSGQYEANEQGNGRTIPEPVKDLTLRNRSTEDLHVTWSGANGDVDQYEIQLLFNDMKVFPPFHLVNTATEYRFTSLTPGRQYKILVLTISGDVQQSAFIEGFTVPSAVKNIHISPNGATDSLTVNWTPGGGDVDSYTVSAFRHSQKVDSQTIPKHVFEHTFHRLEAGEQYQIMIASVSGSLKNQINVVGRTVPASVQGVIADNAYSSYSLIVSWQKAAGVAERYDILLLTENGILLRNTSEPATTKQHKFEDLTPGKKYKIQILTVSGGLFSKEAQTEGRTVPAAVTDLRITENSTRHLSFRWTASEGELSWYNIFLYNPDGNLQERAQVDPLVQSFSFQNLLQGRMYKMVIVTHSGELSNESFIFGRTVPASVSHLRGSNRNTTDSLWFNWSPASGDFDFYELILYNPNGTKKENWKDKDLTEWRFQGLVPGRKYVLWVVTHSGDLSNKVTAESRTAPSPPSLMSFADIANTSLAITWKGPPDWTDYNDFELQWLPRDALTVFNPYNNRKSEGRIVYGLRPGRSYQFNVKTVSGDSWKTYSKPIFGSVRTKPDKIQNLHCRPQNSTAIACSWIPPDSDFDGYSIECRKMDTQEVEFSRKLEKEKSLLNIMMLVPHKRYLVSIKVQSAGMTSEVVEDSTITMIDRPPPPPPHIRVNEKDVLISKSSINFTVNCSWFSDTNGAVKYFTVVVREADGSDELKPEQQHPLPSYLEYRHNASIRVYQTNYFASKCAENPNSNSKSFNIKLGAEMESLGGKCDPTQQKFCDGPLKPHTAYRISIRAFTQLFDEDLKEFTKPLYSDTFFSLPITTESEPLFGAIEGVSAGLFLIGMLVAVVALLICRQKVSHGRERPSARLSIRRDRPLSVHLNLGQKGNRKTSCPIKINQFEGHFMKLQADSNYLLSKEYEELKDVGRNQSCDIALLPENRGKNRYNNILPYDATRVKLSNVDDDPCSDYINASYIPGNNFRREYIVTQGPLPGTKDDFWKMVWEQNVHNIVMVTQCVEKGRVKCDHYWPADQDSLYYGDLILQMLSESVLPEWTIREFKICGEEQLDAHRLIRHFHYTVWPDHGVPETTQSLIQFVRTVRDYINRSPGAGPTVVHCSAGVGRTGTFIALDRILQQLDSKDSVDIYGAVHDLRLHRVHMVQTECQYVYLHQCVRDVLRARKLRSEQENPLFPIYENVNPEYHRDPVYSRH
# human Protein Tyrosine Phosphatase Non-receptor Type 1 (PTPN1), PTPN1 (gene 5770), sequence (P18031 whole entry, looked up): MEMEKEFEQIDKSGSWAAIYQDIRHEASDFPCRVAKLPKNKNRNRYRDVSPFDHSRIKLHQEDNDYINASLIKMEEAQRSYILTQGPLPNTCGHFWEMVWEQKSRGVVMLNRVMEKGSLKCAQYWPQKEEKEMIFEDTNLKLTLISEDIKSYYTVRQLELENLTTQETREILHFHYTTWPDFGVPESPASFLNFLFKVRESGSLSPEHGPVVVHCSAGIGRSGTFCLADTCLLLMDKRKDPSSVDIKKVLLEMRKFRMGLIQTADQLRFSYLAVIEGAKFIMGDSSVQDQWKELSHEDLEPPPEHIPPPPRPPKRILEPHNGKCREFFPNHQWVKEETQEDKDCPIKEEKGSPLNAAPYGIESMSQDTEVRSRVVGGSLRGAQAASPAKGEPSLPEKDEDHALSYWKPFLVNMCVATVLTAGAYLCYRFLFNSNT
# rabbit Imidazoline 2 Central (I2C), CKB (gene 100009085), sequence (P00567 whole entry, looked up): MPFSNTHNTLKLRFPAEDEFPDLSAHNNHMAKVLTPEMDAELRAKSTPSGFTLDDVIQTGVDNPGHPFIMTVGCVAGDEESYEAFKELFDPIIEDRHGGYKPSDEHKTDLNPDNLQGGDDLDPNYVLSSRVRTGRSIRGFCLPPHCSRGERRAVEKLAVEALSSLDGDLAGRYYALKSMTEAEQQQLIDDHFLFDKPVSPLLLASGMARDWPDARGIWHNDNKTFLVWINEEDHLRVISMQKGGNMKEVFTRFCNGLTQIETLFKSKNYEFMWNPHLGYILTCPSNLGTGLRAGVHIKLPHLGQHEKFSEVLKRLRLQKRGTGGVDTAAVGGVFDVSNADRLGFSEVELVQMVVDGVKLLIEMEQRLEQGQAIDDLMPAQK
# human Rho Associated Coiled-coil Containing Protein Kinase 1 (ROCK1), ROCK1 (gene 6093), sequence (Q13464 whole entry, looked up): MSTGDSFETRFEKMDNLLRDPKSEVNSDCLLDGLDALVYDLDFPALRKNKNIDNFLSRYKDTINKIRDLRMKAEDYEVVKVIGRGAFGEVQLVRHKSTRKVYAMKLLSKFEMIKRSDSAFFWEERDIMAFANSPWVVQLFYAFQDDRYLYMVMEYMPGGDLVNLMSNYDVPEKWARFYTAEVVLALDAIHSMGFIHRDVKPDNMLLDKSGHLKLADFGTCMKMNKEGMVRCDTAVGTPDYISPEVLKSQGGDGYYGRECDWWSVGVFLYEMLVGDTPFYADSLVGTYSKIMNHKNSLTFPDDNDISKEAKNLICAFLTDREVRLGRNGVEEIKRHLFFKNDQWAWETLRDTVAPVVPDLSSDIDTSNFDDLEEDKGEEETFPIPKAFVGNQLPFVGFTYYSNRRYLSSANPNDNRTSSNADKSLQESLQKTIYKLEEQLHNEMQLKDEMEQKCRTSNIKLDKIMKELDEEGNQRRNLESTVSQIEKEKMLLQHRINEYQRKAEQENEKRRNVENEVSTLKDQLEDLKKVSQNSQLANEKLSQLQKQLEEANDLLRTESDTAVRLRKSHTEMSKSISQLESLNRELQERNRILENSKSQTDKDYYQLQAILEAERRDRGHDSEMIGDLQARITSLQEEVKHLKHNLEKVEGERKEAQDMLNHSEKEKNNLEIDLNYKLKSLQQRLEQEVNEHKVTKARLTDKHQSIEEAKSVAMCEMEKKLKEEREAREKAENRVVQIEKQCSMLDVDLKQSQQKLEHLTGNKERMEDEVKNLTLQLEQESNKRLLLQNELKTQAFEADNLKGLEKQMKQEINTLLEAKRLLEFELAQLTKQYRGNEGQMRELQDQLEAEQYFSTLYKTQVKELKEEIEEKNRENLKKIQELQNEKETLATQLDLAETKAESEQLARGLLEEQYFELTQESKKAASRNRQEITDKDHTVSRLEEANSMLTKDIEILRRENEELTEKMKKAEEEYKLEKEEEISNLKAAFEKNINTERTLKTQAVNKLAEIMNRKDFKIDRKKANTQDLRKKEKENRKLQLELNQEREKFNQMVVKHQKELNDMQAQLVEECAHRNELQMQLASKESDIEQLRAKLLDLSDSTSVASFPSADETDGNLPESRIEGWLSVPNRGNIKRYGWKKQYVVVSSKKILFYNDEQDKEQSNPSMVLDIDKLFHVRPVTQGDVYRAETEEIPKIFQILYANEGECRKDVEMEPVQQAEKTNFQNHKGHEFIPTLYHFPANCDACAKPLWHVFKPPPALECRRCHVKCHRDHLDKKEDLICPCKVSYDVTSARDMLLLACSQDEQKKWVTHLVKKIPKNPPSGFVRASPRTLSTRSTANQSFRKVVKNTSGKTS
# human Sirtuin 2 (SIRT2), SIRT2 (gene 22933), sequence (Q8IXJ6 whole entry, looked up): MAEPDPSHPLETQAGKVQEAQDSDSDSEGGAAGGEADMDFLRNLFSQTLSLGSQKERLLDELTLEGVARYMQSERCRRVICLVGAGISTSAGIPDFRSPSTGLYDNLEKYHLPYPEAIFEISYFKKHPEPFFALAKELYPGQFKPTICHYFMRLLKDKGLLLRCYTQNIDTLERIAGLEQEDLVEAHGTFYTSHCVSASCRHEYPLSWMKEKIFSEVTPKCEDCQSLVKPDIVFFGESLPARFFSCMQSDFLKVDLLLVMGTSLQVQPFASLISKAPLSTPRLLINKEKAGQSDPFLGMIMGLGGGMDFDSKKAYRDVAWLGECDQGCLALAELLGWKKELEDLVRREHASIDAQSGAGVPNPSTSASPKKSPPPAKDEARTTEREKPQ
# human Sirtuin 3 (SIRT3), SIRT3 (gene 23410), sequence (Q9NTG7 whole entry, looked up): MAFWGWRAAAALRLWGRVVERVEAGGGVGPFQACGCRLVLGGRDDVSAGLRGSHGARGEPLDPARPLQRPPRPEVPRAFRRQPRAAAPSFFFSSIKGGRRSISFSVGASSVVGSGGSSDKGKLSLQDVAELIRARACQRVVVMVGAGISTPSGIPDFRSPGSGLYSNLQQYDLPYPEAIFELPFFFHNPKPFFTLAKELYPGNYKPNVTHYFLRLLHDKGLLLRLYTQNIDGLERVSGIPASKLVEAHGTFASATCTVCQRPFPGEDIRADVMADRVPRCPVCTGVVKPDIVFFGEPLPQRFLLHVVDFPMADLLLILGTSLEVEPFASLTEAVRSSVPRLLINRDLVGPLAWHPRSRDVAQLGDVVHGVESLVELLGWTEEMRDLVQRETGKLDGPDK
compound,measurement,setting,value
NC(=O)c1nc(-c2cccc(-c3cc(F)ccc3OCC(F)(F)C(F)(F)F)c2)n[nH]1,outcome,[1],inactive
same,outcome,[2],inactive
CCCCCCCCN(C)CCCCCCCC,outcome,[1],inactive
O=C1CCC(C2CCCCC2)CC1,outcome,[3],inactive
O=C(O)Cn1c(=O)n(Cc2ccc(Br)cc2F)c(=O)c2ccc(Cl)cc21,outcome,[1],inactive
CCOC(=O)O[C@H](C)OC(=O)c1ccc2c(c1)cc(C(=O)NC1CCN(C(C)C)CC1)n2Cc1cc(-c2ccc(Cl)s2)on1,AC50,[4],18.6 µM (active)
CN1C(=O)N(c2ccccc2Br)Cc2cnc(Nc3ccc4c(c3)OCC(CO)O4)nc21 (stereo not drawn),outcome,[5],inactive
same,outcome,[6],inactive
same,outcome,[7],inactive
same,outcome,[8],inactive
same,AC50,[9],0.00229 µM (active)
same,AC50,[10],0.493 µM (active)
CC[C@@H]1C[C@H](N(Cc2cc(C(F)(F)F)cc(C(F)(F)F)c2)C(C)=O)c2cc(C(F)(F)F)ccc2N1C(=O)OC(C)C,outcome,[5],inactive
COc1cc(C(=O)NC2CCN(C)CC2)ccc1Nc1ncc2c(n1)N(C1CCCC1)CC(F)(F)C(=O)N2C,outcome,[6],inactive
same,outcome,[11],inactive
same,outcome,[1],inactive
same,outcome,[12],inactive
same,AC50,[13],15.2 µM (active)
Cc1c2ccccc2c(C)c2c1ccc1ccccc12,outcome,[4],inactive
same,outcome,[12],inactive
OCCO,outcome,[11],inactive
same,outcome,[12],inactive
c1ccc(C[n+]2cccc3ccccc32)cc1,outcome,[5],inactive
same,outcome,[14],inactive
same,AC50,[15],11.9 µM (active)
CCCCOC(=O)CC(CC(=O)OCCCC)(OC(C)=O)C(=O)OCCCC,outcome,[16],inactive
c1ccc2ccccc2c1,outcome,[4],inactive
same,outcome,[3],inactive
same,outcome,[9],inactive
same,outcome,[12],inactive
CC(=O)N1CCN(c2ccc(OC[C@H]3CO[C@](Cn4ccnc4)(c4ccc(Cl)cc4Cl)O3)cc2)CC1,AC50,[1],6.46 µM (active)
same,outcome,[8],inactive
CCN(CC)C(=O)c1cc(S(=O)(=O)Cc2ccccc2)c(N2CCC(c3ccccc3)CC2)cc1N(CC)CCN(C)C,outcome,[16],inactive
same,outcome,[17],inactive
same,AC50,[2],4.57 µM (active)
Oc1ccc2ccccc2c1,outcome,[6],inactive
same,outcome,[8],inactive
CC/C(=C(/CC)c1ccc(O)cc1)c1ccc(O)cc1,outcome,[3],inactive
same,outcome,[18],inactive
same,outcome,[6],inactive
same,outcome,[19],inactive
O=C1c2ccccc2C(=O)N1CCc1noc(-c2ccc(CN3CCCCCC3)s2)n1,outcome,[3],inactive
same,outcome,[1],inactive
same,outcome,[2],inactive
same,AC50,[15],7.93 µM (active)
CCN(Cc1cccc(S(=O)(=O)O)c1)c1ccc(C(=C2C=CC(=[N+](CC)Cc3cccc(S(=O)(=O)O)c3)C=C2)c2ccccc2S(=O)(=O)[O-])cc1,AC50,[4],5.82 µM (active)
same,AC50,[6],11.9 µM (active)
CC[C@H](NC(=O)c1cc(F)ccc1NS(=O)(=O)c1cccc2cccnc12)c1ccccc1,outcome,[4],inactive
CC(C)(C)c1csc(-c2cc3cc(OCc4ccccc4CC(=O)O)ccc3o2)n1,outcome,[5],inactive
same,outcome,[3],inactive
same,outcome,[1],inactive
CC(C)(c1cc(Br)c(O)c(Br)c1)c1cc(Br)c(O)c(Br)c1,outcome,[11],inactive
CCCCCCCCCC(=O)O,outcome,[19],inactive
same,outcome,[8],inactive
same,outcome,[10],inactive
Clc1cc(Cl)c2c(c1)N=C1CCCCCN1C2,outcome,[19],inactive
same,outcome,[7],inactive
same,AC50,[15],6.89 µM (active)
COc1ccc2cc(S(=O)(=O)N[C@H](CC(=O)N[C@H](Cc3ccc(CN4[C@H](C)CCC[C@@H]4C)cc3)C(=O)N(C)C(C)C)c3ccc4c(c3)OCO4)ccc2c1,outcome,[8],inactive
O=c1c(-c2ccc(O)cc2)coc2cc(O)cc(O)c12,outcome,[8],inactive
Cc1cccc2ccccc12,outcome,[9],inactive
O=C(O)Cc1cc(I)c(Oc2ccc(O)c(I)c2)c(I)c1,AC50,[10],2.58 µM (active)
Cc1cc2c(cc1C(F)(F)F)N(C(=O)Nc1ccc(Oc3cccnc3C)nc1)CC2,outcome,[20],inactive
